A selection: hits, their analogues and other compounds. The true share with any hit is near 3.8%.
Nrf2 inh: blocks Nrf2 signaling; actives 2.1% (n = 360,000); Potency, µM (top dose mostly 46 µM), for inactives: at the highest dose activity change, negative = inhibition, most hits filed as inhibitors; A549 ARE-Fluc reporter, luciferase luminescence, 18-24 h; note: % is set by controls: 0 for no effect and ±100 for the full control effect; nearly all actives have a fitted effect of over 60% in size
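Nrf2 function is reported as luminescence of an ARE-controlled luciferase in A549 cells. Compounds were tested at several concentrations, and a CellTiter-Fluor read on the same wells flagged cytotoxicity.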
HepG2 viability: counter-screen for TGF-b inhibitors: cytotoxicity in HepG2 cells. Potency, µM (highest dose often 46.1 µM), for the others: top-dose activity change, negative = cytotoxicity, actives largely listed as cytotoxic. actives 0.76% (n = 410,000). HepG2 CAGA-GFP viability, ATP luminescence, 18 h
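CellTiter-Glo luminescence gave cytotoxicity after 18 hours at 37 degrees C. The cells were HepG2 CAGA-GFP in 1% FBS DMEM, stimulated with 500 pg/mL TGF-beta after compound addition. %Activity was normalised to no-cell wells (complete cell-killing) and DMSO (no toxicity), and curves were fitted and classified.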
S2 tox: cell viability loss in ATXN counter-screen; Potency, µM (top dose mostly 56.7 µM), usual class: cytotoxic; S2 cells (HEK-293 line with an ATXN2-luciferase reporter) viability, CellTiter-Fluor protease fluorescence, 24 h; actives 0.49% (n = 400,000); note: nearly all actives have a fitted effect of over 40% in size
A549 viability: kills or reduces viability of A549 cells in Nrf2 counter-screen | A549 ARE-Fluc cells, CellTiter-Fluor viability, 18-24 h | Potency, µM (series often up to 46 µM), for inactives: at the top dose activity change, negative = cytotoxicity, actives largely listed as inhibitors | actives 0.16% (n = 390,000); note: % is set by controls: 0 for no effect and ±100 for the full control effect
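A549 ARE-Fluc cells in 5% FBS OPTI-MEM, 5000 cells/well, rested 2 h then exposed to compounds in concentration-response for 18-24 h at 37 °C. Viability by CellTiter-Fluor fluorescence (Ex 405/Em 525) after 30 min; luciferase luminescence (BugLite, 15 min, RT) read afterwards.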
ATXN2 expr inh: ATXN2 expression inhibition; Potency, µM (highest dose often 57 µM), for inactives: at the top dose activity change, negative = inhibition, actives largely listed as inhibitors; actives 0.72% (n = 360,000); HEK-293 ATXN2-luciferase reporter, luminescence, 24 h; note: % is set by controls: 0 for no effect and ±100 for the full control effect; nearly all actives have a fitted effect of over 55% in size
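qHTS (up to 57 uM final) was run with 24 h compound exposure of reporter cells at 37 °C. Each well was multiplexed: SteadyGlo luminescence measured ATXN2-luciferase expression after a fluorogenic Gly-Phe-AFC viability readout (25 uM final).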
TGFb inhibitor: inhibitors of TGF-b signaling | HepG2 CAGA-GFP TGF-b/SMAD3 reporter, GFP fluorescence, 18 h; TGF-beta stimulated, 500 pg/mL final | Potency, µM (series often up to 46.1 µM), for the others: top-dose activity, negative = inhibition, actives largely listed as inhibitors | actives 1.2% (n = 410,000); note: % is set by controls: 0 for no effect and ±100 for the full control effect; nearly all actives have a fitted effect of over 65% in size
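Inhibition was scored as loss of TGF-beta-induced (500 pg/mL final, 18 hours, 37 degrees C) GFP in HEPG2 cells carrying a CAGA-GFP reporter, in DMEM with 1% FBS. Well GFP was summed per cell; Activity was normalised to unstimulated and stimulated DMSO wells, then concentration-response fitting.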
Active calls of the source: *; i = inactive; ? = inconclusive; nt = not tested or not shown; [ ] = another dose, or the depositor's remark. Calls come from the whole dose curve; as a rule, active = well fitted curve in the direction sought with a large enough effect; inconclusive = small, poorly fitted or top-dose-only effect, or another doubt; inactive = no such curve, though single readings can be large; an effect the other way counts as inactive or inconclusive. Potency is the fitted concentration of half-maximal effect.

SMILES | Nrf2 inh | HepG2 viability | S2 tox | A549 viability | ATXN2 expr inh | TGFb inhibitor
COCc1nc2ccccc2n1Cc1ccc(C(C)(C)C)cc1 | nt | -59% | ? | 7% | 2% | 10µM*
CCCNC(=O)c1cnc2sc(N3CCCCCC3)nn2c1=O | 22% | -3% | nt | -2% | nt | -17%
Cc1cc(Br)ccc1NC(=O)CN(C)C(=O)COc1cccc2c1OC(C)(C)C2 | 21µM* | 2% | i | 0% | -4% | 0%
Cc1cccc2c1NC(=O)/C2=C\C(=O)c1cccs1 | -5% | -16% | i | 6% | ? | 10µM*
CC(=O)Nc1ccc(NC(=O)c2nc(S(=O)(=O)Cc3cccc(C)c3)ncc2Cl)cc1 | ? | -147% | ? | ? | ? | ?
O[C@H]1C[C@H](c2ccc(Cl)cc2)N(Cc2cccs2)C[C@@H]1n1cc(-c2ccc(F)cc2)nn1 | nt | -113% | nt | nt | 32µM* | ?
C=CC[C@@H](CC(=O)N(CCO)Cc1ccccc1)C(=O)N[C@H](COC(=O)[C@@H](CC=C)CC(=O)OC(C)(C)C)Cc1c[nH]c2ccccc12 | ? | -43% | nt | ? | ? | 13µM*
COc1ccc(N2CCN(S(=O)(=O)CC34CCC(CC3=O)C4(C)C)CC2)cc1 (centres undefined) | ? | -12% | i | -2% | -5% | -5%
COc1ccc(NC(=O)Nc2ccccc2C(=O)N2CCCC2)cc1 | nt | -2% | i | -3% | 11% | -9%
COc1cc(OC)cc(-c2nnc(NC(=O)CCS(=O)(=O)c3ccc(F)cc3)o2)c1 | 21µM* | -14% | i | ? | -19% | ?
CC(Nc1ccccc1N1CCCCC1)C(=O)N1CCc2ccccc21 (centres undefined) | 9.2µM* | 22% | i | -9% | -20% | -8%
CC1CC(=O)NN1C(=O)c1ccccc1 (centres undefined) | -20% | 14% | i | 2% | -2% | -19%
COc1cc(O)c2c(c1)C1OC1C[C@H](O)[C@H](O)C(=O)C=CC[C@H](C)OC2=O (some centres undefined) | nt | nt | nt | nt | 6.9µM* | nt
CCCCN(CCCC)Cc1ccc(C(=O)NNC(=O)Nc2ccc(F)cc2)o1 | 13% | 18µM* | i | 0% | -7% | 0%
COC(=O)c1ccccc1-c1cc(C)cc2c1OC(CNC(=O)c1occc1C)C2 (centres undefined) | nt | nt | i | nt | nt | nt
COc1cc2c(C(=O)N3CCN(c4cc(Cl)ccc4C)CC3)cn(CC(C)C)c(=O)c2cc1OC | -25%[9.27 µM] | -2% | i | -3% | 0% | 0%
CC(NC(=O)c1cc(S(=O)(=O)N2CCCC2)ccc1Cl)c1ccccn1 (centres undefined) | -3% | 18% | i | 2% | 2% | 12%
COCCn1c(C)cc(O)c(C(c2ccccc2OC)N2CCN(c3ccccc3)CC2)c1=O (centres undefined) | nt | -13% | nt | 4% | nt | 7%
Cc1ccc2nc(N=C(N)N)nc(C)c2c1 | ? | -16% | i | -14% | -32% | ?
COc1ccc(CCNC(=O)C(=O)NCC(c2ccc3c(c2)OCO3)N2CCOCC2)cc1 (centres undefined) | nt | -32% | i | 7% | -2% | -7%
C#Cc1ccccc1OCCCN1CCC(C(O)(c2ccccc2)c2ccccc2)CC1 | nt | nt | 40µM* | nt | 32µM* | nt
Cc1cc(CNC(=O)COc2ccc(F)cc2F)c2ccccc2n1 | 16µM* | -1% | i | -6% | 10% | -2%
COc1ccc([N+](=O)[O-])cc1NCc1ccccc1C | ? | -37% | i | -1% | -26% | 16%
O=C(O)CN(CC(=O)O)CC(=O)O | -9% | 3% | i | -8% | -5% | 14%
COc1cccc(Cn2nnc(C(=O)NCCc3ccc(Cl)cc3)c2N)c1 | -2% | 18µM* | i | 2% | -11% | ?
SMILES | Nrf2 inh | HepG2 viability | S2 tox | A549 viability | ATXN2 expr inh | TGFb inhibitor
COc1ccccc1Nc1c2c(nc3ccc(NC(=O)/C=C/c4cccc(OC)c4OC)cc13)CCCC2 | -10%[9.27 µM] | -75% | nt | ? | nt | ?
O=C(c1ccccc1)c1ccc(Cn2cc(CCCO)nn2)cc1 | ? | -9% | i | -5% | -1% | ?
c1ccc(-c2c[n+]3c(n2-c2ccccc2)SCC3)cc1 | ? | 19% | i | 12% | -17% | -8%
Cc1ccc(S(=O)(=O)N2CCN(Cc3noc(CCC(=O)N4CCCCC4)n3)CC2)c(C)c1 | -10% | -20% | i | 0% | -17% | -21%
Cn1cnc(C(=O)NCc2ccccc2)c1C(=O)NCc1ccccc1 | -11% | -8% | i | 9% | -12% | -4%
O=C(c1nnsc1S(=O)c1ccc(Cl)cc1)N1CCOCC1 (centres undefined) | -12% | -98% | nt | -2% | 5%[11.3 µM] | ?
CC1(C)CC(NC(=O)C2CCN(S(=O)(=O)c3ccc(Cl)c(C(F)(F)F)c3)CC2)CC(C)(C)N1 | 0% | -26% | i | 7% | nt | 11%
O=C(Nc1ccc(-c2nc3ccccc3[nH]2)cc1)C1CCCO1 (centres undefined) | ? | 7.1µM* | i | 0% | -29% | 7%
COc1ccccc1NC(=O)c1ccc(NC(=O)c2cc3c(s2)CCC3)cc1 | 23µM* | -13% | i | 0% | -27% | -5%
Cc1cccc(NC(=O)CSc2ncnc3sc(C)cc23)c1 | 2% | -13% | i | 9% | -15% | 4%
CN(C)CCCN(C(=O)c1ccc(S(=O)(=O)N2CCc3ccccc32)cc1)c1nc2ccc(F)cc2s1 | -10% | -53% | i | -21% | ? | ?
O=C(Nc1ccccc1)c1cccc(S(=O)(=O)NCc2ccco2)c1 | 16µM* | -9% | i | ? | -4% | -8%
Cc1cc(C)n2c(Nc3ccc(C(C)C)cc3)c(-c3ccsc3)nc2n1 | -80% | -21% | nt | ? | nt | 3.5µM*
Cc1cc(C)c(NC(=O)Cn2c(=O)n(Cc3ccc(C(=O)NCc4ccco4)cc3)c(=O)c3sccc32)c(C)c1 | ? | -84% | nt | -18% | nt | 10µM*
CC[C@H](C)[C@@H]1NC(=O)[C@H]([C@@H](C)CC)NC(=O)[C@@H](CC(C)C)NC(=O)[C@H](Cc2ccccc2)NC(=O)[C@H](Cc2ccccc2)NC(=O)[C@@H]2CCCN2C(=O)[C@@H]2CCCN2C(=O)[C@H](C(C)C)NC(=O)[C@H](CC(C)C)NC1=O | ? | -3% | 28µM* | -8% | ? | -8%
CCc1ccccc1N(C)S(=O)(=O)c1ccc2c(c1)C(C)(C)C(=O)N2C | ? | -19% | i | 19% | 3% | 6%
CCc1cccc2c(-c3ccc(F)cc3)nc(SCC(=O)Nc3ccccc3)nc12 | 19% | -14% | nt | 9% | nt | -7%
Cc1ccc(CN2CCC(CNC(=O)c3cc4ccc5cccnc5c4[nH]3)CC2)cc1 | ? | 13µM* | nt | -26% | nt | ?
Cc1ccc2cc(CN(CC(C)C)S(=O)(=O)c3cccc4nonc34)c(=O)[nH]c2c1 | -7% | 13% | i | -5% | 2% | 1%
COc1ccc(N2C(=O)/C(=C\c3ccco3)N=C2SCC(=O)NC(C)(C)C)cc1Cl | 25% | -3% | i | ? | -2% | -29%
CCc1cc2c(=O)c(-c3ccc4c(c3)OCCO4)c(C)oc2cc1OS(C)(=O)=O | 23µM* | -23% | i | ? | -24% | ?
